Hit rate of the full screen: of about 5,700 compounds, about 85 (1%) were called active. Rule as the data show it: active = p53-positive nuclei above about 36% (passing the limit was not always enough); inactive = the rest. What follows is part of a selection rich in actives, with near analogues and random picks from the rest.
What was measured:
[1] = nuclear p53 accumulation, HPV+ cells – imaging, p53-positive nuclei imaging, 24 h, 48 h (AID 1508601); conditions: 24/48 h
[2] = target: Cellular tumor antigen p53 (Homo sapiens) (UniProt P04637); experiment: as above; conditions: 24/48 h, stronger effect = higher value
[3] = measured here: cell number at 24 h, Library stock concentration: 3.33 mM
[4] = measured here: cell number at 48 h, Library stock concentration: 3.33 mM
[5] = Library stock concentration: 3.33 mM
[6] = measured here: p53 positive nuclei at 24 h, Library stock concentration: 3.33 mM
[7] = measured here: cell number at 24 h, concentration not given here
[8] = measured here: cell number at 48 h, concentration not given here
[9] = measured here: p53 positive nuclei at 24 h, concentration not given here
[10] = measured here: cell number at 24 h, Library stock concentration: 80 uM
[11] = measured here: cell number at 24 h, Library stock concentration: 400 uM
[12] = measured here: cell number at 24 h, Library stock concentration: 2 mM
[13] = measured here: cell number at 24 h, Library stock concentration: 10 mM
[14] = measured here: cell number at 48 h, Library stock concentration: 80 uM
[15] = measured here: cell number at 48 h, Library stock concentration: 400 uM
[16] = measured here: cell number at 48 h, Library stock concentration: 2 mM
[17] = measured here: cell number at 48 h, Library stock concentration: 10 mM
[18] = Library stock concentration: 80 uM
[19] = Library stock concentration: 400 uM
[20] = Library stock concentration: 2 mM
[21] = Library stock concentration: 10 mM
[22] = measured here: p53 positive nuclei at 24 h, Library stock concentration: 80 uM
[23] = measured here: p53 positive nuclei at 24 h, Library stock concentration: 400 uM
[24] = measured here: p53 positive nuclei at 24 h, Library stock concentration: 2 mM
[25] = measured here: p53 positive nuclei at 24 h, Library stock concentration: 10 mM

Chain of Cellular tumor antigen p53 (Homo sapiens) (P04637 whole entry, looked up): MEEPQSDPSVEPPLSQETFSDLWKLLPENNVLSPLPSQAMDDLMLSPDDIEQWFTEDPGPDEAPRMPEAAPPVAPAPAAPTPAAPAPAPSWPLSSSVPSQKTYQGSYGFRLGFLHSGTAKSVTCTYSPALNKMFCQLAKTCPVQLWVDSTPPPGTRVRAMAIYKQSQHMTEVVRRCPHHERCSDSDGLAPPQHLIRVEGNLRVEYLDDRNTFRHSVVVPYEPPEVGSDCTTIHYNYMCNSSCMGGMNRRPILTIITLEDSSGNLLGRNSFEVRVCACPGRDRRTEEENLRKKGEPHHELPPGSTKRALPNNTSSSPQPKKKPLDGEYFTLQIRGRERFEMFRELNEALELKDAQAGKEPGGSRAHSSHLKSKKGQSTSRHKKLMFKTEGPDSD

Question: What does the source list for `CCC(C)C(NC(=O)C(CCC(=O)O)NC(=O)C(CC(C)C)NC(=O)C1CN=C(C(N)C(C)C)S1)C(=O)NC1CCCCNC(=O)C(CC(N)=O)NC(=O)C(CC(=O)O)NC(=O)C(Cc2cnc[nH]2)NC(=O)C(Cc2ccccc2)NC(=O)C(C(C)CC)NC(=O)C(CCCN)NC1=O` (stereo not given)?
Answer: nuclei count, normalised [1, 3]: 97.5%; nuclei count, normalised [1, 4]: 99%; p53-positive nuclei, normalised [2, 5]: -0.136% (inactive); p53-positive nuclei, normalised [2, 6]: -0.227%

Question: Which results are given for `C[C@]12CC[C@H]3c4ccc(O)cc4CC[C@H]3[C@@H]1CCC2=O`?
Answer: nuclei count, normalised [1, 3]: 111%; nuclei count, normalised [1, 4]: 121%; p53-positive nuclei, normalised [2, 5]: -0.0334% (inactive); p53-positive nuclei, normalised [2, 6]: -0.211%

Question: For `COC(=O)[C@]12CCC(C)(C)C[C@@H]1[C@@H]1C(=O)C=C3[C@]4(C)C=C(C#N)C(=O)C(C)(C)[C@@H]4CC[C@@]3(C)[C@]1(C)CC2`, which nuclei count, normalised [1, 3] is on record?
Answer: 36.3%

Question: And the nuclei count, normalised [1, 4]?
Answer: 29.9%

Question: What about the p53-positive nuclei, normalised [2, 5] of the same molecule?
Answer: 79.7% (active)

Question: And the p53-positive nuclei, normalised [2, 6]?
Answer: 88.9%

Question: With `CCCCN=C(N)NO` as the molecule, how does the nuclei count, normalised [1, 7] read?
Answer: 99.4%

Question: And the nuclei count, normalised [1, 8]?
Answer: 99.4%

Question: And the p53-positive nuclei, normalised ([2]; concentration not given here)?
Answer: -0.143% (inactive)

Question: What about the p53-positive nuclei, normalised [2, 9] of the same molecule?
Answer: -0.0268%

Question: Which nuclei count, normalised [1, 3] does the source give for `Cc1nc(N)sc1-c1ccnc(Nc2ccc(N3CCOCC3)cc2)n1` here?
Answer: 40.5%

Question: What about the nuclei count, normalised [1, 4] of the same molecule?
Answer: 28.3%

Question: And the p53-positive nuclei, normalised [2, 5]?
Answer: -0.214% (inactive)

Question: And the p53-positive nuclei, normalised [2, 6]?
Answer: -0.143%

Question: For `Fc1cc(-c2ccnc(Nc3ccc(-n4cnc(N5CCOCC5)n4)cc3)n2)cc(N2CCOCC2)c1`, which nuclei count, normalised [1, 10] is on record?
Answer: 86.7%

Question: What about the nuclei count, normalised [1, 11] of the same molecule?
Answer: 101%

Question: And the nuclei count, normalised [1, 12]?
Answer: 64.8%

Question: What about the nuclei count, normalised [1, 13] of the same molecule?
Answer: 36.4%

Question: What about the nuclei count, normalised [1, 14] of the same molecule?
Answer: 73%

Question: What about the nuclei count, normalised [1, 15] of the same molecule?
Answer: 81%

Question: And the nuclei count, normalised [1, 16]?
Answer: 43.7%

Question: What about the nuclei count, normalised [1, 17] of the same molecule?
Answer: 21.7%

Question: And the p53-positive nuclei, normalised [2, 18]?
Answer: 27.8% (inactive)

Question: What about the p53-positive nuclei, normalised [2, 19] of the same molecule?
Answer: 13.6% (inactive)

Question: What about the p53-positive nuclei, normalised [2, 20] of the same molecule?
Answer: 90.9% (active)

Question: What about the p53-positive nuclei, normalised [2, 21] of the same molecule?
Answer: 38.1% (inactive)

Question: What about the p53-positive nuclei, normalised [2, 22] of the same molecule?
Answer: 7.9%

Question: And the p53-positive nuclei, normalised [2, 23]?
Answer: 2.88%

Question: What about the p53-positive nuclei, normalised [2, 24] of the same molecule?
Answer: 49.4%

Question: And the p53-positive nuclei, normalised [2, 25]?
Answer: 15.7%

Question: Which nuclei count, normalised [1, 10] does the source give for `O=C(Nc1ccc(-c2ccnc(Nc3ccc(N4CCOCC4)cc3)n2)cc1)C1CCCN1` (stereo not given) here?
Answer: 114%

Question: And the nuclei count, normalised [1, 11]?
Answer: 116%

Question: And the nuclei count, normalised [1, 12]?
Answer: 107%

Question: And the nuclei count, normalised [1, 3]?
Answer: 102%

Question: What about the nuclei count, normalised [1, 13] of the same molecule?
Answer: 104%

Question: What about the nuclei count, normalised [1, 14] of the same molecule?
Answer: 109%

Question: And the nuclei count, normalised [1, 15]?
Answer: 109%

Question: What about the nuclei count, normalised [1, 16] of the same molecule?
Answer: 104%

Question: What about the nuclei count, normalised [1, 4] of the same molecule?
Answer: 95.9%

Question: What about the nuclei count, normalised [1, 17] of the same molecule?
Answer: 101%

Question: What about the p53-positive nuclei, normalised [2, 18] of the same molecule?
Answer: 0.0592% (inactive)

Question: What about the p53-positive nuclei, normalised [2, 19] of the same molecule?
Answer: -0.0399% (inactive)

Question: What about the p53-positive nuclei, normalised [2, 20] of the same molecule?
Answer: -0.0329% (inactive)

Question: What about the p53-positive nuclei, normalised [2, 5] of the same molecule?
Answer: -0.0902% (inactive)

Question: What about the p53-positive nuclei, normalised [2, 21] of the same molecule?
Answer: 0.0109% (inactive)

Question: And the p53-positive nuclei, normalised [2, 22]?
Answer: 0.0145%

Question: And the p53-positive nuclei, normalised [2, 23]?
Answer: -0.114%

Question: What about the p53-positive nuclei, normalised [2, 24] of the same molecule?
Answer: 0.0282%

Question: What about the p53-positive nuclei, normalised [2, 6] of the same molecule?
Answer: -0.231%

Question: And the p53-positive nuclei, normalised [2, 25]?
Answer: -0.058%

Question: With `CC(C)CC(NC(=O)CNC(=O)c1cc(Cl)ccc1Cl)B(O)O` (stereo not given) as the molecule, how does the nuclei count, normalised [1, 3] read?
Answer: 50.2%

Question: And the nuclei count, normalised [1, 4]?
Answer: 43.3%

Question: And the p53-positive nuclei, normalised [2, 5]?
Answer: 98% (active)

Question: And the p53-positive nuclei, normalised [2, 6]?
Answer: 94%

Question: What does the source list for `CC(C)CC(NC(=O)CNC(=O)c1cc(Cl)ccc1Cl)B1OC(=O)CC(CC(=O)O)(C(=O)O)O1` (stereo not given)?
Answer: nuclei count, normalised [1, 3]: 46.4%; nuclei count, normalised [1, 4]: 36.8%; p53-positive nuclei, normalised [2, 5]: 97.7% (active); p53-positive nuclei, normalised [2, 6]: 101%

Question: Which nuclei count, normalised [1, 3] does the source give for `CCCC(C)NC(=O)c1ccc(Cl)c(Cl)c1` (stereo not given) here?
Answer: 116%

Question: What about the nuclei count, normalised [1, 4] of the same molecule?
Answer: 114%

Question: And the p53-positive nuclei, normalised [2, 5]?
Answer: -0.00479% (inactive)

Question: What about the p53-positive nuclei, normalised [2, 6] of the same molecule?
Answer: -0.344%

Question: With `CNC(=O)C(c1ccccc1)N1CCc2cc(OC)c(OC)cc2C1CCc1ccc(C(F)(F)F)cc1` (stereo not given) as the molecule, how does the nuclei count, normalised [1, 3] read?
Answer: 107%

Question: And the nuclei count, normalised [1, 4]?
Answer: 104%

Question: What about the p53-positive nuclei, normalised [2, 5] of the same molecule?
Answer: -0.362% (inactive)

Question: What about the p53-positive nuclei, normalised [2, 6] of the same molecule?
Answer: -0.539%

Question: What does the source list for `Cc1occc1C(=O)Nc1ccccc1C(=O)N(C)Cc1ccccn1`?
Answer: nuclei count, normalised [1, 7]: 96.8%; nuclei count, normalised [1, 8]: 105%; p53-positive nuclei, normalised ([2]; concentration not given here): 0.23% (inactive); p53-positive nuclei, normalised [2, 9]: 0.178%

Question: For `O=C(c1ccccc1-c1nn[nH]n1)N1CCc2[nH]cnc2C1c1ccccn1` (stereo not given), which nuclei count, normalised [1, 7] is on record?
Answer: 101%

Question: And the nuclei count, normalised [1, 8]?
Answer: 107%

Question: What about the p53-positive nuclei, normalised ([2]; concentration not given here) of the same molecule?
Answer: -0.169% (inactive)

Question: What about the p53-positive nuclei, normalised [2, 9] of the same molecule?
Answer: -0.0711%

Question: Which nuclei count, normalised [1, 7] does the source give for `O=C(OC[C@@H]1O[C@H]1c1ccccc1)Oc1ccc([N+](=O)[O-])cc1` here?
Answer: 101%

Question: What about the nuclei count, normalised [1, 8] of the same molecule?
Answer: 105%

Question: And the p53-positive nuclei, normalised ([2]; concentration not given here)?
Answer: -0.0534% (inactive)

Question: What about the p53-positive nuclei, normalised [2, 9] of the same molecule?
Answer: -0.0466%

Question: What does the source list for `CC(C)CC(C(=O)NC(Cc1ccc(OCc2ccccc2)cc1)C(=O)NC(C)(C)C)N(C)Cc1ccc(C(C)(C)C)cc1` (stereo not given)?
Answer: nuclei count, normalised [1, 10]: 108%; nuclei count, normalised [1, 11]: 108%; nuclei count, normalised [1, 12]: 110%; nuclei count, normalised [1, 13]: 113%; nuclei count, normalised [1, 14]: 103%; nuclei count, normalised [1, 15]: 105%; nuclei count, normalised [1, 16]: 103%; nuclei count, normalised [1, 17]: 109%; p53-positive nuclei, normalised [2, 18]: 0.116% (inactive); p53-positive nuclei, normalised [2, 19]: -0.221% (inactive); p53-positive nuclei, normalised [2, 20]: 0.074% (inactive); p53-positive nuclei, normalised [2, 21]: -0.262% (inactive); p53-positive nuclei, normalised [2, 22]: -0.0604%; p53-positive nuclei, normalised [2, 23]: -0.22%; p53-positive nuclei, normalised [2, 24]: -0.108%; p53-positive nuclei, normalised [2, 25]: -0.169%
